Experiment [1] can be described thus: selective activators of receptor GPR55 – imaging, U2OS cells, beta-arrestin-GFP redistribution, primary screen (AID 1961).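 Also: U2OS osteosarcoma cells stably expressing GPR55 and beta-arrestin-GFP.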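 As to activation: plate controls were DMSO negative control for no effect and LPI positive control for full effect.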 The following applies: measured here: cytotoxicity, cells analyzed, at 10 µM.
Experiment [2] has as its target G-protein coupled receptor 55 (Homo sapiens) (UniProt Q9Y2T6). The experiment is described as above. The following applies: at 10 µM, stronger effect = higher value.

Hit rate of the full screen: of about 290,000 compounds, about 140 (0.048%) were called active.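 The calls were made as follows: active = activation above 40% with more than 50 cells counted in the well; inconclusive = wells holding fewer than 50 cells, flagged as toxic or sparse; inactive = the rest.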 For the sample, actives were picked, then their nearest neighbours and some compounds at random.

Sequence of G-protein coupled receptor 55 (Homo sapiens) (Q9Y2T6 whole entry, looked up): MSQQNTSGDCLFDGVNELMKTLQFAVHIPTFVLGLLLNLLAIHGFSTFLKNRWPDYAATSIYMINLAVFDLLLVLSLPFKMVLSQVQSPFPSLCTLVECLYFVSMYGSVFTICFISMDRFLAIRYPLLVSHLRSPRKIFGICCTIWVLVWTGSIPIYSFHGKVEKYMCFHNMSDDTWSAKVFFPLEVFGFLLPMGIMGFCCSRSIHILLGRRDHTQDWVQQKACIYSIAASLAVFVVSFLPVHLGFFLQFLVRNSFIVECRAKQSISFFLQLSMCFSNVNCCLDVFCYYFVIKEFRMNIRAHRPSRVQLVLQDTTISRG

`CN1/C(=C\C=C2C(=O)NC(=S)NC2=O)C(C)(C)c2ccccc21`: the cell count in experiment [1] stood at 268 cells. The activation in experiment [2] was 57.7% (active).
In the case of `CC(=Nc1ccccc1N)c1c(O)n(C)c(=O)[nH]c1=O`, in experiment [1], the cell count is 323 cells. For the same molecule, the activation in experiment [2] was 0.7% (inactive).
In the case of `CN1/C(=C\C=C2C(=O)NC(=O)NC2=O)C(C)(C)c2ccccc21`, the cell count in experiment [1] was determined as 294 cells. Besides, the activation in experiment [2] was 0.4% (inactive).
`CN1/C(=C\C=Nc2ccccc2)C(C)(C)c2ccccc21` showed a cell count in experiment [1] of 360 cells. The activation in experiment [2] is -0.1% (inactive).
Molecule `N[C@@H](Cc1c[nH]c2ccccc12)c1nnc(SCc2ccc(Cl)cc2)o1` showed a cell count in experiment [1] of 304 cells. In addition, the activation in experiment [2] is 0.1% (inactive).

(Values after PubChem BioAssay AID1961 (Sanford-Burnham Center for Chemical Genomics, 2009).)
